ALDH1A1 inh: ALDH1A1 (human) enzyme inhibition | P00352 | Purified ALDH1A1, NADH fluorescence, propionaldehyde substrate | hit rate 7.3% among 220,000 | Potency, µM (series often up to 75.3 µM), usual class: inhibitors
HPGD block: HPGD (human) dehydrogenase inhibition | P15428 | purified HPGD, NADH fluorescence kinetic, PGE2 substrate | Potency, µM, usual class: inhibitors | hit rate 4.3% among 150,000
Target sequence (P15428 whole entry, looked up): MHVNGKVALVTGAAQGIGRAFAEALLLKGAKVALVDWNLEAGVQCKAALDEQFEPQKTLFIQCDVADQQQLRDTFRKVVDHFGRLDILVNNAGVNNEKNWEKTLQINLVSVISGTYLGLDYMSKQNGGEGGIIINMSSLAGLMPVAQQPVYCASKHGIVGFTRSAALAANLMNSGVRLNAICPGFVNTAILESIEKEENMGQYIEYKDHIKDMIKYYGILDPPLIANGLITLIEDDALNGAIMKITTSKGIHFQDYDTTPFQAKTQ
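20 nM HPGD preincubated 15 min at room temperature with compound in 50 mM Tris-HCl pH 8, 0.01% Tween 20. Started with 1 mM NAD+ and 30 uM prostaglandin E2; NADH fluorescence (360/450 nm) read 5 times over 30-s intervals, last minus first.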
PNC assembly inh: inhibitors of perinucleolar compartment assembly; PC3M PTB-GFP, PNC prevalence imaging, 16 h; active compounds read low; activity change (PNC), negative = inhibition, % at 10 µM; hit rate 3.1% among 140,000; AID 2417;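 active means readout at or below -70, meaning at least 70% loss of cells showing the perinucleolar compartment, a nuclear body marking cancer cells; inconclusive means readout between -30 and a set limit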
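Compounds are pinned in duplicate onto adhered PC3M cells stably expressing GFP-tagged PTB and incubated 16 h at 37 C. Cells are then fixed, nuclei stained with Hoechst, and PNC-positive cells counted.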
Each line names hits and unclear results; the compound was inactive in the other large screens. An excerpt weighted towards active compounds, which were near 11% of everything screened. Unless noted, the call rests on the fitted dose curve; in most records, active means well fitted inhibition curve with a large enough effect (not every such curve was filed as active); inconclusive means small, poorly fitted or top-dose-only effect, or another doubt; inactive means no such curve, though single readings can be large or run the other way.

COc1cc(/C=N/NC(=O)COc2ccc(-n3cnnn3)cc2)ccc1OCC(N)=O	none (no result: HPGD block, PNC assembly inh)
Cc1cc(Nc2ccc(Br)c(C)c2)n2nc(C)nc2n1	none
COCC(C)NC(=O)NC1(C(F)(F)F)Oc2ccc(Cl)cc2O1 (centres undefined)	ALDH1A1 inh 22µM, PNC assembly inh inconclusive (no result: HPGD block)
O=C(COC(=O)c1cccc(S(=O)(=O)NCc2ccccc2)c1)c1ccccc1	HPGD block 20µM
O=C(C1CCCN(S(=O)(=O)c2cccc3cccnc23)C1)N1CCN(c2ccc(F)cc2)CC1 (centres undefined)	PNC assembly inh -81.3
Cc1ccc(NC(=S)Nc2cccc3cnccc23)c(C)c1	ALDH1A1 inh 18µM (no result: HPGD block, PNC assembly inh)
O=C(N1CCN(c2ccccc2)CC1)C12CC3CC(CC(C3)C1)C2	ALDH1A1 inh inconclusive
COc1ccccc1NC(=O)N1CCCC1C(=O)Nc1ccc2c(c1)OCO2 (centres undefined)	none
CC1CCN(C(=O)c2cc(F)c(F)cc2Cl)CC1	HPGD block 13µM, PNC assembly inh -100
Nc1cc(=O)nc(SCC(=O)Nc2cccc3ccccc23)n1CCc1ccccc1	none
C/C(=N\NC(=O)CCn1nnc2ccccc21)c1ccco1	none (no result: HPGD block, PNC assembly inh)
CCN(CC)S(=O)(=O)c1ccc(OCC(=O)NC2CCS(=O)(=O)C2)c([N+](=O)[O-])c1 (centres undefined)	ALDH1A1 inh 14.1µM (no result: HPGD block, PNC assembly inh)
Clc1ccc(CN2CCC(Cc3ccccc3)CC2)cc1	ALDH1A1 inh inconclusive
Cc1cc(=O)[nH]c(SCC(=O)Nc2nnc(CC(C)C)s2)n1	HPGD block 31.6µM
N#C/C(=C(/O)COC(=O)c1ccc(C#N)cc1)c1nc2ccccc2s1	none
O=C(CCN1CCC(c2cccs2)=N1)c1cccs1	ALDH1A1 inh 3.2µM (no result: HPGD block, PNC assembly inh)
Cc1cc(=O)oc(C)c1C(=O)OCC(=O)c1ccccc1	ALDH1A1 inh 16µM, HPGD block inconclusive
O=C(O)c1ccc(Br)c(S(=O)(=O)N2CCCC2)c1	PNC assembly inh inconclusive
O=C(NCc1ccccc1)c1cccc(COc2ccc(Cl)cc2)c1	ALDH1A1 inh inconclusive
FC(F)Oc1ccc(NC(=S)NCc2cccnc2)cc1	none (no result: HPGD block, PNC assembly inh)
N#C[C@@H]1[C@@H]2C(=O)N(c3ccc4c(c3)OCCO4)C(=O)[C@@H]2C2c3ccccc3C=CN21 (some centres undefined)	ALDH1A1 inh inconclusive, HPGD block inconclusive, PNC assembly inh -100
N#C/C(=C\c1c(N2CCCCC2)nc2ccccn2c1=O)C(=O)NCc1ccco1	ALDH1A1 inh 28µM
Cc1cc(CNC(=O)C(C)n2nc(C)c([N+](=O)[O-])c2C)c2ccccc2n1 (centres undefined)	none (no result: HPGD block, PNC assembly inh)
CC1=Nc2ccccc2N=C(NC(=O)CSc2nnnn2-c2ccccc2)C1c1ccccc1 (centres undefined)	ALDH1A1 inh 4.5µM, PNC assembly inh inconclusive
Nc1cnn(Cc2ccc(F)cc2)c1	none (no result: HPGD block, PNC assembly inh)
COc1ccc(NC(=O)C(C)N2C(=O)c3ccccc3C2=O)cc1S(=O)(=O)N1CCOCC1 (centres undefined)	none (no result: HPGD block, PNC assembly inh)
C=CCn1c(SCc2c(F)cccc2Cl)nnc1-c1ccco1	ALDH1A1 inh inconclusive (no result: HPGD block)
CC1(C)CC(=O)/C(=C\c2cccc([N+](=O)[O-])c2)C(C)(C)N1	PNC assembly inh inconclusive
Cc1ccc(-n2c([O-])nc(-[n+]3ccccc3)c2C=O)cc1	ALDH1A1 inh 8.91µM
COc1ccccc1N1CCN(C(CNC(=O)C2CCCCC2)c2cccnc2)CC1 (centres undefined)	PNC assembly inh inconclusive
Cc1[nH]n(-c2ccccc2)c(=S)c1C=NCCCN=Cc1c(C)[nH]n(-c2ccccc2)c1=S	ALDH1A1 inh 4µM, HPGD block 28µM, PNC assembly inh inconclusive
C[C@H]1[C@H](C)CC[C@]2(C(=O)O)CC[C@]3(C)C(=CCC4[C@@]5(C)CC[C@H](O)C(C)(C)[C@@H]5CC[C@]43C)[C@H]12 (some centres undefined)	none (no result: PNC assembly inh)
CN=C(C)c1c(O)c2ccccc2oc1=O	ALDH1A1 inh inconclusive
CCOc1ccccc1CNC(=O)c1ccc(Sc2ccc(Cl)cc2)c(NC(C)=O)c1	none
Cc1ccc(S(=O)(=O)/N=C(/Nc2ccc3[nH]c(=O)[nH]c3c2)c2ccc(F)cc2)cc1	ALDH1A1 inh 8.9µM (no result: HPGD block, PNC assembly inh)
CCOC(=O)c1c(NC(=O)C2C3C=CC(C3)C2C(=O)O)sc2c1CC(C)CC2 (centres undefined)	none (no result: HPGD block, PNC assembly inh)
CCCCn1nnnc1SCC(=O)c1ccccc1F	none (no result: HPGD block, PNC assembly inh)
CCCCCc1nc2sc3c(c2c(=O)n1NC(=O)c1ccc([N+](=O)[O-])cc1)CC(C)(C)OC3	ALDH1A1 inh 8.9µM, PNC assembly inh inconclusive
CC1CCCN(C(=O)CSc2nnc(-c3ccc(S(=O)(=O)N4CCOCC4)cc3)n2C)C1 (centres undefined)	ALDH1A1 inh inconclusive, HPGD block inconclusive
COc1cccc(NC(=O)C2C3C=CC(O3)C2C(=O)NCc2cccnc2)c1 (centres undefined)	ALDH1A1 inh inconclusive, PNC assembly inh inconclusive
C=CCNC(=S)N1CCN(c2ccc([N+](=O)[O-])cc2)CC1	ALDH1A1 inh inconclusive (no result: HPGD block)
Cc1ccc(Cl)cc1-n1ncc2c(NNC(=O)c3ccco3)ncnc21	none (no result: HPGD block, PNC assembly inh)
